# In the supplement of paper PMC10849652:
# Of roughly 7,900 targets only a part is listed; those with a hit were picked by preference. About 0.6% of all pairs of compound and target were hits. Unmarked numbers belong to inactive results.
# Compound: CC[C@@H]1C(=O)N(C)c2cnc(Nc3ccc(C(=O)NC4CCN(C)CC4)cc3OC)nc2N1C1CCCC1
# Test: log2 fold change, soluble protein after heating vs DMSO (PISA); higher = thermal stabilisation; K562 cells, 10 uM, 30 min; active = over 0.2 and 3.5 SD of the protein, either way, in both replicates (recomputed)
# Method in brief: (§1)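 Soluble protein was defined as the supernatant after 21,000xg for 90 min. It came from K562 cells at 2×10^6 cells/mL given 10 μM compound for 30 min, heated in aliquots for 3 min across 48°C-58°C, pooled, and extracted in PBS with 0.5% NP-40 at 4°C, and was quantified by TMTpro 16plex LC-MS/MS with equalised channel sums. Thermal stability against control samples, from duplicates, is reported as log2 fold change.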
# Sequence of UniProt Q92692 (Q92692 whole entry, looked up): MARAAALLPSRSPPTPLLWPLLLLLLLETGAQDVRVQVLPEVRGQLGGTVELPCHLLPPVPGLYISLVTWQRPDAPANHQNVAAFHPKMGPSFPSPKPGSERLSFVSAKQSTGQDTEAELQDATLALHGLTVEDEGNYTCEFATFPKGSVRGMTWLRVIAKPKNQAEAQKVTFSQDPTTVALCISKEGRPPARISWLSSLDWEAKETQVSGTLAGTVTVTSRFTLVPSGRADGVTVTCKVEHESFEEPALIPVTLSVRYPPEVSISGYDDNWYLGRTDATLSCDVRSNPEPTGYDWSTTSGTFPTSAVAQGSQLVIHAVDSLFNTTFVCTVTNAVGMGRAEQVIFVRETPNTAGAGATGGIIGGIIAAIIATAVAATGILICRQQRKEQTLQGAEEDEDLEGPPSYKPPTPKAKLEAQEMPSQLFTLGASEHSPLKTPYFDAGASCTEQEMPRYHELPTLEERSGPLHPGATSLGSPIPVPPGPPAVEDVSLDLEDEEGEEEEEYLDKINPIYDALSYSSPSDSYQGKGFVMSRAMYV
# Sequence of UniProt Q12968 (Q12968 whole entry, looked up): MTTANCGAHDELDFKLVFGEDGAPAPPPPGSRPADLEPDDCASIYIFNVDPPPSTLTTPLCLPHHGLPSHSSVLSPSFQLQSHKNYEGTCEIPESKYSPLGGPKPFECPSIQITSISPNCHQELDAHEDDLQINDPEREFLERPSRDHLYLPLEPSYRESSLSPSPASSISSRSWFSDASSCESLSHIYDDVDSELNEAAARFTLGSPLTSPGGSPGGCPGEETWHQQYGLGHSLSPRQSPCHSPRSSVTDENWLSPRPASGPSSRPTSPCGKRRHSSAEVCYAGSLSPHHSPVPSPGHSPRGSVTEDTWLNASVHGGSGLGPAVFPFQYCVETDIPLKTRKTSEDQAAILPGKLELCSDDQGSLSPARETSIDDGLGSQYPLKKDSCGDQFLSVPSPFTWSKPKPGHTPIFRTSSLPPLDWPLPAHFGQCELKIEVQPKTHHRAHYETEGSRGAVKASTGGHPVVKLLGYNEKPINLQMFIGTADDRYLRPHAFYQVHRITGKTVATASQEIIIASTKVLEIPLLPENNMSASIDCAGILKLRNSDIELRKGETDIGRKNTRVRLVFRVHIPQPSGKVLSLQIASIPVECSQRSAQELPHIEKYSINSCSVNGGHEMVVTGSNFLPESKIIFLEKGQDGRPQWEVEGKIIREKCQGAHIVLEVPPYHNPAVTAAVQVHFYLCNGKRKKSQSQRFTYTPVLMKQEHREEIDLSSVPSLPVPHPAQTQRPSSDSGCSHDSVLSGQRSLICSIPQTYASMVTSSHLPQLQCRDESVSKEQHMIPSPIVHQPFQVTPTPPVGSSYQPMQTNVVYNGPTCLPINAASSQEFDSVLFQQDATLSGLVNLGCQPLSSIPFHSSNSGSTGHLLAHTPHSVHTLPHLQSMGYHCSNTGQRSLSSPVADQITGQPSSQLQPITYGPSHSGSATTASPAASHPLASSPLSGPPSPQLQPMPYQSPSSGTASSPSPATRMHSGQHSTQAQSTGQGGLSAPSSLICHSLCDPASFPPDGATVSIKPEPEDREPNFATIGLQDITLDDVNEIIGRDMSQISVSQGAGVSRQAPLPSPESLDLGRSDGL
# Sequence of UniProt P11586 (P11586 whole entry, looked up): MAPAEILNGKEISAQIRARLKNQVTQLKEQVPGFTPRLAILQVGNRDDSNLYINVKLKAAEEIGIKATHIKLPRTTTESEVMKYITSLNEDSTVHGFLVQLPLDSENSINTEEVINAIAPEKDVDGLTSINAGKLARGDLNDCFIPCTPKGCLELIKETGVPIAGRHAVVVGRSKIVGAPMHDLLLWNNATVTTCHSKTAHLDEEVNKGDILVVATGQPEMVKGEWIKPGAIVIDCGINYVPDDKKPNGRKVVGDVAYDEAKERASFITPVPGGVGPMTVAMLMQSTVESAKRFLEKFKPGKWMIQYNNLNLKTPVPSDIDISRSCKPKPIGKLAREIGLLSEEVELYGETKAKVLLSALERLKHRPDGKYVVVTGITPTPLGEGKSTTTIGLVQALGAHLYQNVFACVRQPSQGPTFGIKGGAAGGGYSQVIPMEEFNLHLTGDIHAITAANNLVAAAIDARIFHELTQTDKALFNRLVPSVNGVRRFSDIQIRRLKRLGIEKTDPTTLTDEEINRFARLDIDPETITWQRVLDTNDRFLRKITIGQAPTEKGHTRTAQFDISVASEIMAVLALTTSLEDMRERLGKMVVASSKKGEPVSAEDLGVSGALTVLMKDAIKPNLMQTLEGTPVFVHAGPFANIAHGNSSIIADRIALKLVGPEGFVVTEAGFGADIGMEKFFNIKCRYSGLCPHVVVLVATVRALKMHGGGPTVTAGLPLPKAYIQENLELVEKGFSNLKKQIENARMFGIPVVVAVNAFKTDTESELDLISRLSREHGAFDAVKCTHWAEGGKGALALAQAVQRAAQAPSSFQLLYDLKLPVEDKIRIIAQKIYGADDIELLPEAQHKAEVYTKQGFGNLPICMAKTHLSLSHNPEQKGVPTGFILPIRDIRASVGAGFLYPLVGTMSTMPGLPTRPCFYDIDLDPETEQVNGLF
# Sequence of UniProt Q9BUK6 (Q9BUK6 whole entry, looked up): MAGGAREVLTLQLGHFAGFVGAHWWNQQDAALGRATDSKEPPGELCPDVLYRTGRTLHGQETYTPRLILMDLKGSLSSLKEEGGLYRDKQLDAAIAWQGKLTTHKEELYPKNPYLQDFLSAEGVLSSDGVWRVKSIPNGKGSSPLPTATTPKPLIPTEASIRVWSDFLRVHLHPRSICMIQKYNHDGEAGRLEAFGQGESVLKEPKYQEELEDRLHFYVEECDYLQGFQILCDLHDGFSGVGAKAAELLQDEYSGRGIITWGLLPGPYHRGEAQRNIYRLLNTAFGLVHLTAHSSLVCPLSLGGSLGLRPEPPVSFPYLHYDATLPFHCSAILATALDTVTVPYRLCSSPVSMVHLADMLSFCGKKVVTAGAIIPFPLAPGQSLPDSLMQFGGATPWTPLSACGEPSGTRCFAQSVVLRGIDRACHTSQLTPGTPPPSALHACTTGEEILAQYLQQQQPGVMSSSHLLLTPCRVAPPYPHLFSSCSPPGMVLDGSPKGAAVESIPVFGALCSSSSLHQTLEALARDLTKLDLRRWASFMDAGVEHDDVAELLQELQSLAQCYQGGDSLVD
# Sequence of UniProt O14524 (O14524 whole entry, looked up): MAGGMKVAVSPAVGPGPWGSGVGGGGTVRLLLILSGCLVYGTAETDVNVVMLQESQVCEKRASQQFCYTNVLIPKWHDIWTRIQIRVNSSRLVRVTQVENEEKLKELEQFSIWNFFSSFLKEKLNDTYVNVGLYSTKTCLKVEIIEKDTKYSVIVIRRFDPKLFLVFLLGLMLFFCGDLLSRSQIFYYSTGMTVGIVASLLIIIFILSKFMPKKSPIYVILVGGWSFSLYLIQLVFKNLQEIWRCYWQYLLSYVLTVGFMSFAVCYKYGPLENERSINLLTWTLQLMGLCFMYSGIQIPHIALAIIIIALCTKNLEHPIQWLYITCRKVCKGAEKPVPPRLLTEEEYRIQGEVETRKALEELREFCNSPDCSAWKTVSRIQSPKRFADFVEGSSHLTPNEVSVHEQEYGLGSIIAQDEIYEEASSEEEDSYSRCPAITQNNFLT
# Sequence of UniProt O00483 (O00483 whole entry, looked up): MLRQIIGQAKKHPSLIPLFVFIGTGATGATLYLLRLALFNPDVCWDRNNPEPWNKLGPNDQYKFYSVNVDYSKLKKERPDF
# Sequence of UniProt P46934 (P46934 whole entry, looked up): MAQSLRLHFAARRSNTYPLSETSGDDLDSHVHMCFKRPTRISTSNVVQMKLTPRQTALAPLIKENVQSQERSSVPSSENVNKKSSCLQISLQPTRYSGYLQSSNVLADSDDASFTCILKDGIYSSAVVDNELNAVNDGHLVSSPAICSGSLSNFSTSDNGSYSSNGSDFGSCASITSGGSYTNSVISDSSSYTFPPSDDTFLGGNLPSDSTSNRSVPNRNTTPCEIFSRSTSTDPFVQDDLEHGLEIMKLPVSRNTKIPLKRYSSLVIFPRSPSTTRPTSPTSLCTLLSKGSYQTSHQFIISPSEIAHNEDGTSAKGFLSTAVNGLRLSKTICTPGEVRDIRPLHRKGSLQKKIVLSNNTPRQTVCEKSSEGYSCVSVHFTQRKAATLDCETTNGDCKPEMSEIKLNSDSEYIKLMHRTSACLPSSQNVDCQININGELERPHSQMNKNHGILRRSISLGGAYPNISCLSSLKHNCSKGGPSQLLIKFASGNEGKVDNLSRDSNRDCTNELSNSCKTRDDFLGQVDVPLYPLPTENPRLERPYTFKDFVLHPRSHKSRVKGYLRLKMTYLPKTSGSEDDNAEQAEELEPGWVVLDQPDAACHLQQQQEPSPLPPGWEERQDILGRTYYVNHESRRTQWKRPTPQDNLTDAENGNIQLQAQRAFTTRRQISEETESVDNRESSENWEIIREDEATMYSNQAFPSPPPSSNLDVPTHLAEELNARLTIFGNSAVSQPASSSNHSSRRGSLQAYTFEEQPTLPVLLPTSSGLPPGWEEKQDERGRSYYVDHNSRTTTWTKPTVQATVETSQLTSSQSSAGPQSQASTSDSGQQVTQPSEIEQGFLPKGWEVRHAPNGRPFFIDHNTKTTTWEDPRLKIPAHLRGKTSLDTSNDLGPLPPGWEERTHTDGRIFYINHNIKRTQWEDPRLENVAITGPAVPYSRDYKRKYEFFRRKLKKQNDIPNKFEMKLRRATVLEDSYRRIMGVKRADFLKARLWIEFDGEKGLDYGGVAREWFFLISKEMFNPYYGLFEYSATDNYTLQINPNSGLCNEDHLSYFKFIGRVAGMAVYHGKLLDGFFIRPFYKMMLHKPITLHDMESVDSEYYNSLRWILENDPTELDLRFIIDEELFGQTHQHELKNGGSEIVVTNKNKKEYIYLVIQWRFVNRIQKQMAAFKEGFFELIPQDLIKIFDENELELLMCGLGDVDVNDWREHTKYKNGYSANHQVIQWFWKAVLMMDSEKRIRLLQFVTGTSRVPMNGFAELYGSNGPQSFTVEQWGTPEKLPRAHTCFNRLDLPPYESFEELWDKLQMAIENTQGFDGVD
row,Target,log2 fold change
1,NUDCD2 (UniProt Q8WVJ2),-0.177
2,"NA, A0A096LPI6",0.023
3,NAP1L1 (UniProt P55209),-0.112
4,NCL (UniProt P19338),0.167
5,NUP107 (UniProt P57740),0.038
6,MRPL46 (UniProt Q9H2W6),0.209
7,MRPS22 (UniProt P82650),0.007
8,MSTO1 (UniProt Q9BUK6),0.014
9,NOL11 (UniProt Q9H8H0),0.029
10,NFYC (UniProt Q13952),0.012
11,MTMR14 (UniProt Q8NCE2),-0.194
12,NISCH (UniProt Q9Y2I1),-0.349
13,NAPG (UniProt Q99747),-0.118
14,NDUFA4 (UniProt O00483),0.033
15,NUMB (UniProt P49757),-0.017
16,MRPS18B (UniProt Q9Y676),0.028
17,NUP85 (UniProt Q9BW27),-0.158
18,MTHFD1 (UniProt P11586),-0.074
19,NOSIP (UniProt Q9Y314),-0.373
20,NECTIN2 (UniProt Q92692),0.071

row,Target,log2 fold change
1,NUP205 (UniProt Q92621),-0.108
2,NFATC2IP (UniProt Q8NCF5),-0.09
3,NRF1 isoform 4 (UniProt Q16656),-0.173
4,MRPS12 (UniProt O15235),-0.043
5,MON1B (UniProt Q7L1V2),-0.002
6,NEMP1 (UniProt O14524),0.007
7,NDUFAF6 (UniProt Q330K2),-0.27
8,NFATC3 (UniProt Q12968),0.038
9,MRPS15 (UniProt P82914),-0.021
10,NUP160 (UniProt Q12769),-0.109
11,NEU1 (UniProt Q99519),-0.184
12,OGFR (UniProt Q9NZT2),0.026
13,NBN (UniProt O60934),-0.072
14,MYH10 isoform 3 (UniProt P35580),-0.082
15,MRPS24 (UniProt Q96EL2),-0.004
16,NOP2 isoform 4 (UniProt P46087),0.196
17,NEDD4 isoform 4 (UniProt P46934),-0.102
18,NOLC1 isoform 2 (UniProt Q14978),-0.155
19,PAFAH1B2 (UniProt P68402),0.002

# Compound: CC[C@@H]1C(=O)N(C)c2cnc(Nc3ccc(C(=O)N[C@H]4CC[C@H](N5CCN(CC6CC6)CC5)CC4)cc3OC)nc2N1C(C)C [volasertib]
# Test: as above
# Method in brief: as §1
row,Target,log2 fold change
1,NUDCD2 (UniProt Q8WVJ2),-0.566 (active)
2,"NA, A0A096LPI6",0.044
3,NAP1L1 (UniProt P55209),-0.237 (active)
4,NCL (UniProt P19338),0.173
5,NUP107 (UniProt P57740),-0.182
6,MRPL46 (UniProt Q9H2W6),0.302
7,MRPS22 (UniProt P82650),-0.05
8,MSTO1 (UniProt Q9BUK6),-0.012
9,NOL11 (UniProt Q9H8H0),-0.097
10,NFYC (UniProt Q13952),0.015
11,MTMR14 (UniProt Q8NCE2),-0.622 (active)
12,NISCH (UniProt Q9Y2I1),-0.487 (active)
13,NAPG (UniProt Q99747),-0.462 (active)
14,NDUFA4 (UniProt O00483),0.042
15,NUMB (UniProt P49757),0.057
16,MRPS18B (UniProt Q9Y676),-0.039
17,NUP85 (UniProt Q9BW27),-0.561 (active)
18,MTHFD1 (UniProt P11586),-0.002
19,NOSIP (UniProt Q9Y314),-1.06 (active)
20,NECTIN2 (UniProt Q92692),0.029

row,Target,log2 fold change
1,NUP205 (UniProt Q92621),-0.35 (active)
2,NFATC2IP (UniProt Q8NCF5),-0.278 (active)
3,NRF1 isoform 4 (UniProt Q16656),-0.501 (active)
4,MRPS12 (UniProt O15235),-0.024
5,MON1B (UniProt Q7L1V2),-0.183
6,NEMP1 (UniProt O14524),-0.128
7,NDUFAF6 (UniProt Q330K2),-0.027
8,NFATC3 (UniProt Q12968),-0.331
9,MRPS15 (UniProt P82914),-0.048
10,NUP160 (UniProt Q12769),-0.62 (active)
11,NEU1 (UniProt Q99519),-0.501 (active)
12,OGFR (UniProt Q9NZT2),-0.103
13,NBN (UniProt O60934),-0.219 (active)
14,MYH10 isoform 3 (UniProt P35580),-0.216 (active)
15,MRPS24 (UniProt Q96EL2),0.121
16,NOP2 isoform 4 (UniProt P46087),0.348
17,NEDD4 isoform 4 (UniProt P46934),-0.521 (active)
18,NOLC1 isoform 2 (UniProt Q14978),-0.024
19,PAFAH1B2 (UniProt P68402),0.064
